Screens deposited in PubChem by National Center for Advancing Translational Sciences (NCATS).
Compounds with a hit are over-represented: about 10% of the library has one in this group of screens.
GPT2 inhibitor: GPT2 alanine aminotransferase inhibition. Q8TD30. Recombinant GPT2, coupled pyruvate oxidase/HRP Amplex Red fluorescence. Potency, µM (highest dose often 57.7 µM), inactives show at the top dose activity change, negative = inhibition, most hits filed as inhibitors. hit rate 0.25% among 100,000. AID 1671188; note: nearly all actives have a fitted effect of over 60% in size
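Fluorescence of coupled pyruvate oxidase/HRP/Amplex Red system (50uM Amplex, 30 min, dark) reports pyruvate formed by GPT2. Enzyme reaction: 10ng/uL GPT2, 2mM L-alanine, 250uM a-KG, 30 min room temperature, pH 7.5; 50uM AOA control.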
Luciferase inh: blocks purified firefly luciferase enzyme activity; AID 1347043; P08659; hit rate 2.5% among 76,000; purified P. pyralis luciferase, luminescence, biochemical; Potency, µM (titrated, usually from 115 µM), hits mostly inhibitors; note: nearly all actives have a fitted effect of over 65% in size
Target sequence (P08659 whole entry, looked up): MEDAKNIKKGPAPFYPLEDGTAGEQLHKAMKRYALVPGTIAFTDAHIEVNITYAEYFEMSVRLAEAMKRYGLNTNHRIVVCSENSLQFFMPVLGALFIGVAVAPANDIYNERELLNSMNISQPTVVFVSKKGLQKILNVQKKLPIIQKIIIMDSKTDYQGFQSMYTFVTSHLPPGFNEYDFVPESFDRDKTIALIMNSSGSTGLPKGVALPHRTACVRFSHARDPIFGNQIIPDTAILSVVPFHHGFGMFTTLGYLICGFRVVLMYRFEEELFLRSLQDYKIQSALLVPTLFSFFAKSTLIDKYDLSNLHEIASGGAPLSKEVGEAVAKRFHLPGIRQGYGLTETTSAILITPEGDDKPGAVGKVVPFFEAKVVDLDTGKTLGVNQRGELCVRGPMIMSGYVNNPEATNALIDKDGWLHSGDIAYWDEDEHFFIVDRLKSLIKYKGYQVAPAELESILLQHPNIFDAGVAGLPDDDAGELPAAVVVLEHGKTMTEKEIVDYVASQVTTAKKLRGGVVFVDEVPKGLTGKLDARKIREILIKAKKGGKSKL
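Inhibitors were tested against purified firefly luciferase in a biochemical, low-substrate format (both substrates at 10uM) and luminescence measured with a CCD imager.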
NIH3T3 tox: cytotoxic compounds in NIH 3T3 cells | NIH 3T3 viability, CellTiter-Glo ATP luminescence, 48-72 h | Potency, µM (top dose mostly 96.7 µM), for inactives: top-dose activity change, negative = cytotoxicity, most hits filed as inhibitors | hit rate 4.3% among 94,000; note: nearly all actives have a fitted effect of over 55% in size
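Viability of NIH 3T3 cells after 48 or 72 hr compound treatment at 37 °C was assessed by CellTiter-Glo, with luminescence imaged following a 10 min room-temperature step.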
NPR1 antag: antagonists of human natriuretic peptide receptor Npr1; hit rate 1.6% among 76,000; P16066; HEK293 hNpr1 GloSensor cGMP, ANP-stimulated luminescence; Potency, µM (series often up to 46.3 µM), for inactives: at the highest dose activity change, negative = inhibition, actives largely listed as inhibitors; AID 1347048; calls by dose curve; note: nearly all actives have a fitted effect of over 60% in size
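HEK293 cells stably expressing human Npr1 and cGMP GloSensor pGS-40F, loaded 2 h with 2% GloSensor reagent, given compound 30 min at room temperature. Luminescence read before and 20 min after 0.1 nM hNppA.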
HEK293 tox: HEK 293 cell cytotoxicity. Potency, µM (highest dose often 115 µM), without a hit: at the highest dose activity change, negative = cytotoxicity, usual class: inhibitors. HEK 293 viability, ATP luminescence (CellTiter-Glo), 48-72 h. hit rate 6.6% among 94,000. AID 1345083; note: nearly all actives have a fitted effect of over 60% in size
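HEK 293 cells seeded at 250 cells/well were exposed to compound for 48 or 72 hr at 37 degree Celsius. Viability taken as ATP content by CellTiter-Glo luminescence.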
Active calls of the source: *; i = inactive; ? = inconclusive; · = no result shown; [ ] = another dose, or the depositor's remark. Unless noted, calls come from the whole dose curve; as a rule, active = well fitted curve in the direction sought with a large enough effect; inconclusive = small, poorly fitted or top-dose-only effect, or another doubt; inactive = no such curve, though single readings can be large; an effect the other way counts as inactive or inconclusive. % is set by controls: 0 for no effect and ±100 for the full control effect; potency is the fitted concentration of half-maximal effect.

SMILES	GPT2 inhibitor	Luciferase inh	NIH3T3 tox	NPR1 antag	HEK293 tox
O=C(c1cccnc1)N1CC(Oc2ccc(-c3noc(-c4ccccc4)n3)cc2)C1	i	?	-15%	11µM*	?
Cc1cc(=O)n(CC(=O)Nc2cc(Cl)ccc2C)c(N2CCC(C)CC2)n1	3%	i	35µM*	?	35µM*
O=C1Nc2ccc(-c3cccc(C(F)(F)F)c3)cc2C(=O)N2CCN(C(=O)c3ccco3)C[C@@H]12	-5%	i	?	-19%	40µM*
O=C1CC(c2ccccc2)N(Cc2ccncc2)CCCN(C(=O)c2cc3ccccc3[nH]2)CCN1 (stereo not given)	i	?	?	?	?
COc1ccc(C(=O)NC[C@H]2O[C@H](Cc3cc(-c4ccccc4)on3)CC[C@@H]2O)cc1	0%[88.5 µM]	i	?	-15%[70.6 µM]	-29%[172 µM]
COCCCNC(=O)N1CCC(F)(c2nc(CC(C)C)no2)CC1	-13%	·	-32%	·	-24%
CCC(CC)C(=O)NC[C@@H]1C=C(C)[C@H](Cc2nc3c(C)cccc3[nH]2)C[C@H]1C(C)C	i	i	?	-14%[70.6 µM]	45µM*
CC1(C(=O)NCc2cnccn2)CCCc2cnc(NCc3ccccc3)nc21 (stereo not given)	3%[88.5 µM]	i	89µM*	4%[70.6 µM]	-4%[172 µM]
O=C(NCCCc1ccccc1)C1CCCCN1Cc1ccc(-c2ccsc2)cc1 (stereo not given)	-25%	·	35µM*	·	?
Cc1cc(C)c(CNC(=O)c2cc(-c3ccccc3C)cc3c2OCCN3C)c(=O)[nH]1	-9%[88.5 µM]	i	45µM*	-30%[70.6 µM]	89µM*
COc1ccc(CNC(=O)C2CCCCN2Cc2ccc(-c3ccccc3OC)cc2)cc1OC (stereo not given)	·	·	?	·	32µM*
C[C@H](Cn1cnc2c(N)ncnc21)OCP(=O)(O)O	i	·	·	·	·
CCN1CCN(c2ccc(Nc3cc(N(C)C(=O)Nc4c(Cl)c(OC)cc(OC)c4Cl)ncn3)cc2)CC1	8.9µM*	·	·	·	·
O=C1CC(c2noc(Cc3ccc(F)cc3)n2)CN1c1ccc(F)c(Cl)c1 (stereo not given)	-35%	i	18µM*	-1%	22µM*
COc1ccc(CN2CC[C@H](c3nnc(-c4ccccc4F)o3)C2)cc1	3%[88.5 µM]	i	-5%[138 µM]	-13%[70.6 µM]	-19%[172 µM]
O[C@@H]1C[C@@H](c2nc(-c3cnccn3)no2)N(Cc2cccs2)C1	-23%[88.5 µM]	i	-26%[174 µM]	1%[70.6 µM]	-14%[172 µM]
c1ccc(-c2ccc3ncc(Nc4ccc5c(c4)OCCO5)n3n2)cc1	?	?	?	-11%[70.6 µM]	89µM*
Cn1ncc2c(NCCc3nnc(N)s3)nc(-c3ccncc3)nc21	-6%[11.5 µM]	i	-30%	10%	-10%
COCCNC(=O)[C@H]1C[C@H](Oc2ccccc2)CN1C(=O)c1ccc(F)cc1	?	i	0%	10%	4%
COc1ccc(-c2nc(-c3c(C)noc3C)cc3cc(CN(C)C)oc23)cn1	2%[88.5 µM]	i	50µM*	-1%[70.6 µM]	?
CC(NC(=O)c1cc(-c2ccccc2C(F)(F)F)nc2c1cnn2C)C(C)(C)C (stereo not given)	·	·	?	·	45µM*
O=C(NCCc1ccccc1)N1CCC(N2C(=O)C3(CCCCC3)C2c2ccncc2)CC1 (stereo not given)	i	i	-12%	9%	-17%
O=C1CC2(CCN(C(=O)C3CCN(C(=O)Cc4cccc(Cl)c4)CC3)CC2)Oc2ccccc2N1	i	·	?	·	40µM*
COC(=O)C1=C(C)N=C2SC=C(CC(=O)NCC3CCCO3)N2C1c1ccccc1F (stereo not given)	0%	i	-21%	-12%	-27%
COC1C(=O)N(CC2CC2)C12CCN(C(=O)NCc1ccccc1)CC2 (stereo not given)	-1%	·	-1%	·	2%
SMILES	GPT2 inhibitor	Luciferase inh	NIH3T3 tox	NPR1 antag	HEK293 tox
CCc1ccccc1S(=O)(=O)N1CCCC(Cn2c(C3CC3)nc3cccnc32)C1 (stereo not given)	0%	i	?	-19%	40µM*
O=C(c1ccncc1)N1CCC2(CC1)NCCc1c2[nH]c2ccccc12	i	i	-25%	0%	-20%
CC(=O)Nc1cccc(C(=O)N2CCC(c3n[nH]c(=O)n3-c3ccc(C)cc3)CC2)c1	1%	i	i	-1%	-2%
Cc1noc(C)c1C(=O)N1CCC2(CC1)CN(C(=O)c1ccc(Cl)cc1)CCO2	1%	·	6.3µM*	·	0%
CC(C)(C)C(=O)N1CCCN(c2ccc3nnc(C4CC4)n3n2)CC1	·	·	-28%	·	-27%
COc1ccc(-c2nc(C3CC3)nc3c2CCN([S+](=O)([O-])c2cccc(C(F)(F)F)c2)CC3)cc1	-3%	·	?	·	?
CN1CCC(Oc2ncccc2NC(=O)c2ccncc2)C1 (stereo not given)	-14%	i	i	-1%	6%
O=C(c1ccco1)N1CCC(n2cc(-c3nc(-c4ccccc4)no3)nn2)C1 (stereo not given)	1%	35µM*	?	-27%	?
c1cc(-c2cc3c(ccn3Cc3ccncc3)c(N3CCOCC3)n2)c2[nH]ncc2c1	?	i	?	-13%[70.6 µM]	89µM*
O=C(c1ccc(Cl)cc1)N1CC2(CCCN(Cc3cccnc3)C2)Cc2ccccc21 (stereo not given)	-1%	·	?	·	40µM*
N#Cc1ccc(C(=O)N2CCC(n3cc(-c4nc(-c5ccccc5)no4)nn3)C2)cc1 (stereo not given)	i	?	?	?	?
COc1ccc(CC(=O)N2CCC3(CC2)CC(NC(=O)NC(C)C)c2ccccc23)cc1 (stereo not given)	i	·	-24%	·	-27%
COc1ccc(CC(=O)NC2CCN(c3nccc(Nc4ccc(OC)cc4)n3)CC2)cc1	i	·	35µM*	·	40µM*
O=C(NCc1cccc(Cl)c1)C1CCN(C(=O)c2ncn3c2COC(c2ccccc2)C3)CC1 (stereo not given)	i	20µM*	-19%	-14%	1%
O=C(NCc1cccnc1)C1CCN(C(=O)c2ncn3c2COC(c2ccc(F)cc2)C3)CC1 (stereo not given)	-4%	?	i	-2%	-4%
CC1CCN(C(=O)c2csc(N3CCN(c4ccc(Cl)cc4)CC3)n2)CC1	i	i	?	?	?
CCCn1cc(-c2ccncc2)cc1C(=O)Nc1ccccc1C	i	i	?	4%	?
O=C(NCc1ccccn1)c1ccc2nnc(C3CCCC3)n2c1	3%[88.5 µM]	·	-10%[138 µM]	·	2%[172 µM]
C=CCN1C[C@H]2COc3ccccc3[C@H]2N(C(=O)OCCCC)CCC1=O	·	·	?	·	-29%
COc1cc(F)ccc1-c1ccnc2nc(Cc3ccc(F)cc3)nn12	-7%	i	?	-17%	?
